Source: PubChem BioAssay (NCI)
Compounds without any hit were thinned out: in the full panel of roughly 79,000, 15% have a hit. Activity calls are given as the source filed them. No stated cut-off is given here; in the data, active means growth inhibition above about 70%; inactive means the rest.

How the values were obtained:
[1] = NCI Yeast Anticancer Drug Screen. Data for the rad52 strain (AID 147);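 further: 0% = growth of vehicle-treated control cultures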; conditions: S. cerevisiae rad52 mutant growth inhibition, hits give high values
Procedure, shortened: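 Vehicle-treated cultures served as the reference for growth inhibition of compound-exposed yeast bearing a DNA repair mutation.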

[2] = NCI Yeast Anticancer Drug Screen. Data for the wt1 strain (AID 149);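 further: 0% = growth of vehicle-treated wt1 cultures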; conditions: S. cerevisiae wt1 strain (SPY 50644) growth inhibition, hits give high values
Procedure, shortened: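 Measured: growth of wt1 yeast under compound versus vehicle treatment, reported as inhibition.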

[3] = NCI Yeast Anticancer Drug Screen. Data for the rad50EPP+ strain (AID 151);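 further: 0% = growth of vehicle-treated control cultures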; conditions: S. cerevisiae rad50 mutant strain, hits give high values
Procedure, shortened: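 In this screen, rad50EPP+ yeast were exposed to compounds. Growth inhibition was scored against vehicle-treated controls.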

[4] = NCI Yeast Anticancer Drug Screen. Data for the mgt1 strain (AID 153); conditions: S. cerevisiae mgt1 mutant growth inhibition, hits give high values
Procedure, shortened: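 mgt1 strain exposed; growth vs vehicle control recorded as inhibition.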

[5] = NCI Yeast Anticancer Drug Screen. Data for the rad50 strain (AID 155);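 further: 0% = growth of vehicle-only cultures of the same strain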; conditions: S. cerevisiae rad50 strain growth inhibition, hits give high values
Procedure, shortened: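 Growth of the mutant yeast was measured after compound exposure and referenced to vehicle-treated cultures.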

[6] = NCI Yeast Anticancer Drug Screen. Data for the mec2-1 strain (AID 157); conditions: S. cerevisiae mec2-1 strain, hits give high values
Procedure, shortened: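 Vehicle-treated cultures served as reference for growth inhibition of compound-exposed mec2-1 yeast.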

[7] = NCI Yeast Anticancer Drug Screen. Data for the rad14 strain (AID 159);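 further: 0% = growth of vehicle-treated control cultures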; conditions: S. cerevisiae rad14 strain growth inhibition, hits give high values
Procedure, shortened: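 Here, inhibition of yeast growth was measured after compound exposure, using a strain with a genetic defect in DNA damage repair and vehicle-treated cultures as the reference.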

[8] = NCI Yeast Anticancer Drug Screen. Data for the sgs1 mgt1 strain (AID 161);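 further: 0% = growth of cultures given vehicle only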; conditions: S. cerevisiae sgs1 mgt1 strain, hits give high values
Procedure, shortened: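 Test agents were incubated with a DNA-repair-mutant yeast strain. Growth was then read and compared against vehicle-treated controls.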

[9] = NCI Yeast Anticancer Drug Screen. Data for the CLN2oe strain (AID 163);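 further: 0% = growth of vehicle-only control cultures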; conditions: S. cerevisiae CLN2oe strain, hits give high values
Procedure, shortened: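 Inhibition relative to vehicle-treated yeast is reported. Cells: strain with genetic alteration in cell-cycle control, grown with compound.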

[10] = NCI Yeast Anticancer Drug Screen. Data for the cln2 rad14 strain (AID 165);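 further: 0% = growth equal to vehicle treated cultures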; conditions: S. cerevisiae cln2 rad14 strain, hits give high values
Procedure, shortened: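 Each compound was tested on cln2 rad14 yeast. Inhibition of growth was calculated against vehicle-exposed controls.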

[11] = NCI Yeast Anticancer Drug Screen. Data for the bub3 strain (AID 167); conditions: S. cerevisiae bub3 mutant strain, hits give high values
Procedure, shortened: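 Whole-cell yeast assay. The mutant strain was incubated with compounds, and growth inhibition was determined by comparison with vehicle-treated cells.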

[12] = NCI Yeast Anticancer Drug Screen. Data for the wt2 strain (AID 169);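 further: 0% = growth of vehicle-treated yeast cultures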; conditions: S. cerevisiae wt2 strain growth inhibition, hits give high values
Procedure, shortened: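 Inhibition of yeast growth was determined after compound treatment, normalised to controls receiving only vehicle.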

[13] = NCI Yeast Anticancer Drug Screen. Data for the mlh1 strain (AID 171);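 further: 0% = growth of vehicle-treated control cultures of the same strain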; conditions: S. cerevisiae mlh1 strain growth inhibition, hits give high values
Procedure, shortened: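 Vehicle-normalised growth inhibition of a repair- or checkpoint-altered yeast strain following compound treatment.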

[14] = NCI Yeast Anticancer Drug Screen. Data for the sgs1 strain (AID 173);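 further: 0% = growth of vehicle-only control cultures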; conditions: S. cerevisiae sgs1 mutant, hits give high values
Procedure, shortened: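 Screen format: yeast with repair or checkpoint alterations, compound exposure, growth read relative to vehicle.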

[15] = NCI Yeast Anticancer Drug Screen. Data for the rad18 strain (AID 177); conditions: S. cerevisiae rad18 mutant growth inhibition, hits give high values
Procedure, shortened: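 Test articles were incubated with altered yeast defective in DNA damage repair. Results are given as inhibition of growth versus vehicle.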

[16] = at 5.0 µM (retest, dose inferred, filed as 0.5)
[17] = at 50.0 µM (retest, dose inferred, filed as 5.0)

Measured: growth inhibition

C/C(=N\NC(=S)N1CCCCC1)c1cccc(C)n1
inactive: [1]; at 1.2 µM -4% | [2]; at 1.2 µM 41% | [3]; at 1.2 µM -8% | [3]; at 3.7 µM 38% | [4]; at 1.2 µM 49% | [5]; at 1.2 µM 23% | [6]; at 1.2 µM 39% | [7]; at 1.2 µM 45% | [9]; at 1.2 µM 50% | [11]; at 1.2 µM 21% | [12]; at 1.2 µM -10% | [13]; at 1.2 µM 1% | [14]; at 1.2 µM 9% | [15]; at 1.2 µM 7%
active: [1]; at 3.7 µM 91% | [1]; at 11.0 µM 97% | [1]; at 33.0 µM 99% | [1]; at 100.0 µM 99% | [2]; at 3.7 µM 95% | [2]; at 11.0 µM 98% | [2]; at 33.0 µM 99% | [2]; at 100.0 µM 99% | [3]; at 11.0 µM 95% | [3]; at 33.0 µM 99% | [3]; at 100.0 µM 99% | [4]; at 3.7 µM 94% | [4]; at 11.0 µM 99% | [4]; at 33.0 µM 99% | [4]; at 100.0 µM 98% | [5]; at 3.7 µM 94% | [5]; [16] 89% | [5]; at 11.0 µM 98% | [5]; at 33.0 µM 98% | [5]; [17] 100% | [5]; at 50.0 µM 89.7% | [5]; at 100.0 µM 98% | [6]; at 3.7 µM 92% | [6]; [16] 86% | [6]; at 11.0 µM 96% | [6]; at 33.0 µM 99% | [6]; [17] 100% | [6]; at 50.0 µM 92.2% | [6]; at 100.0 µM 99% | [7]; at 3.7 µM 97% | [7]; at 11.0 µM 99% | [7]; at 33.0 µM 100% | [7]; at 100.0 µM 99% | [8]; [16] 81% | [8]; [17] 99% | [8]; at 50.0 µM 85.8% | [9]; at 3.7 µM 94% | [9]; at 11.0 µM 99% | [9]; at 33.0 µM 100% | [9]; at 100.0 µM 99% | [10]; [16] 93% | [10]; [17] 99% | [10]; at 50.0 µM 90.7% | [11]; at 3.7 µM 87% | [11]; [16] 93% | [11]; at 11.0 µM 99% | [11]; at 33.0 µM 99% | [11]; [17] 99% | [11]; at 50.0 µM 89.2% | [11]; at 100.0 µM 99% | [12]; at 3.7 µM 94% | [12]; at 11.0 µM 97% | [12]; at 33.0 µM 98% | [12]; at 100.0 µM 99% | [13]; at 3.7 µM 92% | [13]; at 11.0 µM 96% | [13]; at 33.0 µM 96% | [13]; at 100.0 µM 96% | [14]; at 3.7 µM 91% | [14]; at 11.0 µM 98% | [14]; at 33.0 µM 98% | [14]; at 100.0 µM 98% | [15]; at 3.7 µM 90% | [15]; at 11.0 µM 98% | [15]; at 33.0 µM 98% | [15]; at 100.0 µM 97%
